According to PubChem BioAssay (Tox21):
Values without a mark were called inactive. Entries that show only a call come without a potency. The source made the active and inactive calls. Calls come from the whole dose curve.

Target: Gonadotropin-releasing hormone receptor (Homo sapiens) (UniProt P30968)
Assay: Human gonadotropin-releasing hormone receptor (GnRHR) small molecule agonists, calcium flux assay in GnRHR-HEK293 cells (AID 1920063); note: nearly all actives have a fitted effect of over 35% in size
Conditions: calcium flux fluorescence, agonist mode; series mostly up to 57.6 µM
From the text: National Center for Advancing Translational Sciences [NCATS]
Division of Preclinical Innovation [DPI]
U.S. Environmental Protection Agency [EPA]
National Institutes of Environmental Health Sciences [NIEHS]
National Toxicology Program [NTP]
U.S. Food and Drug Administration [FDA]
Gonadotropin-releasing hormone receptor (GnRHR) is a G-protein-coupled receptor (GPCR) and acts (through phospholipase C) to increase intracellular inositol trisphosphate and then release intracellular calcium stores. Cell-based GnRHR-Hek293 calcium influx assay is using HEK293 cells that have been genetically engineered to express the human GnRHR, which activity can be measured by calcium signaling. A compound/drug can activate (agonist) GnRHR that can be monitored by levels of intracellular calcium.
GnRHR-HEK293 cells developed by Codex Corp contain human GnRHR reporter gene, which was stably integrated into HEK 293 cells. The compound activation can be detected by fluorescence intensity via calcium flux assay. This cell line has been used to screen the Tox21 10K compound library to identify GnRHR agonists.
GnRHR-Hek293 cells were dispensed at 1500cells/4uL/well in 1536-well black wall/clear bottom plates using a multidrop dispenser. After the assay plates were incubated at a 37 C/5% CO2 incubator for 18 hours, 4 uL of Calcium Dye Solution was added to each well. The plates were incubated at 37 C for 1 hour. For agonist mode, 23 nL of compounds dissolved in DMSO, positive controls or DMSO only was transferred to the assay plate by a pin tool station. The fluorescence intensity in the plates was measured using FDSS 7000EX kinetic plate reader with a filter set of Ex/Em=480/540 for 3 min at 1 sec intervals. Each test compound was measured at 15 concentrations and in triplicates.

Chain of Gonadotropin-releasing hormone receptor (Homo sapiens) (P30968 whole entry, looked up): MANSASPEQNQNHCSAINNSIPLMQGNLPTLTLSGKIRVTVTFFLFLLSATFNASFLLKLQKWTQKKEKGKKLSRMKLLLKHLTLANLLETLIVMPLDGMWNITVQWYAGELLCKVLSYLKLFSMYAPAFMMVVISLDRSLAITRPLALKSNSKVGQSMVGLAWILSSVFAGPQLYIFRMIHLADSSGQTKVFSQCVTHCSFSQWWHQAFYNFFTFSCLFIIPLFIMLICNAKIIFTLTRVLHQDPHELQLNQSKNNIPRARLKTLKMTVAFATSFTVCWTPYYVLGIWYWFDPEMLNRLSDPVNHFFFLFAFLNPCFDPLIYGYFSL

Row | Compound | Potency | activity change
1 | CCC(C)(CN(C)C)OC(=O)c1ccccc1 (stereo not given) | inactive | –
2 | CC(CCc1ccc2c(c1)OCO2)NN (stereo not given) | inactive | –
3 | CC(C)(C)c1ccc(N)cc1 | inactive | –
4 | O=C1OC(=O)c2c(Br)c(Br)c(Br)c(Br)c21 | inactive | –
5 | c1ccc(-c2nc[nH]c2-c2ccccc2)cc1 | inactive | –
6 | O=P(O)(O)OP(=O)(O)O | inactive | –
7 | C=Cc1ccc(S(=O)(=O)O)cc1 | inactive | –
8 | CC(O)C#CC(C)O (stereo not given) | inactive | –
9 | Cn1cc(C(=O)[C@@H]2CCc3nc[nH]c3C2)c2ccccc21 | inactive | –
10 | COC(=O)CCSCCC(=O)OC | inactive | –
11 | CC(C)(C)c1ccc(C(O)CCCN2CCC(C(O)(c3ccccc3)c3ccccc3)CC2)cc1 (stereo not given) | inactive | –
12 | CCN(Cc1ccncc1)C(=O)C(CO)c1ccccc1 (stereo not given) | inactive | –
13 | CS(=O)(=O)CCNCc1ccc(-c2ccc3ncnc(Nc4ccc(OCc5cccc(F)c5)c(Cl)c4)c3c2)o1 | inactive | –
14 | COc1ccc2c(c1)c1c3n2CCN(C)C3=NCC1 | inactive | –
15 | NNC(=O)OCc1ccccc1 | inactive | –
16 | CCCCCCCCS(=O)(=O)O | inactive | –
17 | COC(C)(C)CC(C)=O | inactive | –
18 | NC(=O)n1c(O)c(C(=O)c2cccs2)c2cc(Cl)ccc21 | inactive | –
19 | C[C@]12CC[C@@H]3c4ccc(O)cc4CC[C@H]3[C@@H]1CC[C@@H]2OC(=O)CCC1CCCC1 | inactive | –
20 | O=C(Cl)c1ccc([N+](=O)[O-])cc1 | inactive | –

Row | Compound | Potency | activity change
21 | CCC(Cl)CC(Cl)C(Cl)C(Cl)C(Cl)C(C)Cl (stereo not given) | – | -1.19% [at 11.8 µM, hits give high values]
22 | O=C(O)c1cc(C(=O)O)cc(C(=O)O)c1 | inactive | –
23 | CCOc1ccc(OCC)c(Cl)c1 | inactive | –
24 | Cc1ccc([N+](=O)[O-])c(N)c1 | inactive | –
25 | Cc1ccc(C(=O)O)cc1[N+](=O)[O-] | inactive | –
26 | CCCCN(CCCC)c1ccc(C(=O)c2ccccc2C(=O)O)c(O)c1 | inactive | –
27 | CCCc1ccc(OCC(=O)N2CCN(C(=O)COc3ccc(CCC)cc3OC)CC2)c(OC)c1 | inactive | –
28 | Brc1cc2ccccc2c2ccccc12 | inactive | –
29 | CN(C)c1ccc(N=Nc2ccccc2C(=O)O)cc1 | inactive | –
30 | Cc1ccc(N)cc1O | inactive | –
31 | CCCCCCNC(=O)n1cc(F)c(=O)[nH]c1=O | inactive | –
32 | COc1nc(C)nc(N)n1 | inactive | –
33 | CN(C)C(C)(C)CO | inactive | –
34 | NCCCC(O)(P(=O)(O)O)P(=O)(O)O | inactive | –
35 | S=c1[nH]c2ccccc2s1 | inactive | –
36 | CO/N=C1\CN(c2nc3c(cc2F)c(=O)c(C(=O)O)cn3C2CC2)CC1CN (stereo not given) | inactive | –
37 | CC(CN)CC(C)(C)CCN (stereo not given) | inactive | –
38 | CC(Cc1ccccc1)(NC(=O)CN)c1ccccc1 (stereo not given) | inactive | –
39 | C1CCOC1 | inactive | –
40 | Oc1ccc(C2(c3ccc(O)cc3)CC3CC2C2CCCC32)cc1 (stereo not given) | inactive | –
